# Screening data (PubChem BioAssay)
# 15-hLO inh – inhibitors of human 15-lipoxygenase (ALOX15) | P16050 | purified 15hLO-1, xylenol orange hydroperoxide absorbance | Potency, µM (top dose mostly 57.1 µM), for inactives: at the top dose activity change, negative = inhibition, actives largely listed as inhibitors | hit rate 1.4% among 74,000 | AID 887; note: nearly all actives have a fitted effect of over 55% in size
#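 Purified human 15hLO-1 (40 nM final) in 25 mM Hepes pH 7.5, 0.01% Triton X-100 was preincubated with compound 15 min at room temperature, then reacted 6 min with 50 uM arachidonic acid; hydroperoxide detected by Fe-XO, 573/405 nm absorbance ratio.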
# HADH2 inhib – HADH2 (human) dehydrogenase inhibition | Q99714 | recombinant HADH2, NADH fluorescence, beta-hydroxybutyryl-CoA | Potency, µM (titrated, usually from 57.1 µM), inactives show at the top dose activity change, negative = inhibition, usual class: inhibitors | hit rate 3.4% among 73,000 | AID 886; note: nearly all actives have a fitted effect of over 60% in size
# Target sequence (Q99714 whole entry, looked up, one chain of several): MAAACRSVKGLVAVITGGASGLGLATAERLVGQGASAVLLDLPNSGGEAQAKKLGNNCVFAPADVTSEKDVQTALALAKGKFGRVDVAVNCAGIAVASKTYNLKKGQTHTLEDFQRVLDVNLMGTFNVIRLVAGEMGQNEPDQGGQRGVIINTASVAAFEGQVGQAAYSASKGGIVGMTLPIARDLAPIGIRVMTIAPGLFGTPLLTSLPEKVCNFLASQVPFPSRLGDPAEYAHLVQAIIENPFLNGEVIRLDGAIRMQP
#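 Activity measured as NADH fluorescence gain (360/450 nm), taken as the change between first and last reads of a 4-min kinetic run. Conditions: pH 9.0 Tris buffer, 20 nM E. coli-expressed His-tagged enzyme, 1 mM NAD+, 90 uM beta-hydroxybutyryl-CoA; 15-min compound preincubation.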
# ERK AVP block – inhibitors of vasopressin-stimulated ERK signaling pathway. Potency, µM (titrated, usually from 57.5 µM), for the others: at the top dose activity, negative = inhibition, hits mostly inhibitors. AID 995. HEK293-V1b, vasopressin-stimulated pERK AlphaScreen. hit rate 0.99% among 72,000; note: nearly all actives have a fitted effect of over 55% in size
#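 V1b-HEK293 cells; cpd 30 min 37C; 25 nM vasopressin 5 min; lyse 10 min; AlphaScreen beads 5 hr RT. Normalized to DMSO basal and 25 nM vasopressin; AC50 by Hill fit.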
# Luciferase inh – firefly luciferase inhibition; Potency, µM (doses to about 57.1 µM), for the others: top-dose activity change, negative = inhibition, usual class: inhibitors; P08659; purified firefly luciferase, luminescence, 8 min; hit rate 2.2% among 72,000; note: nearly all actives have a fitted effect of over 40% in size
#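 Compounds were tested as concentration series (qHTS) against purified P. pyralis luciferase with luciferin and 10 uM ATP in 50 mM imidazole pH 7.2, 50 mM KCl, 7 mM MgCl2, 0.01% Tween 20, 0.05% BSA. Luminescence was read after 8 min at ambient temperature.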
# HSD17B inh – inhibitors of human HSD17B10 dehydrogenase; Potency, µM (titrated, usually from 57.1 µM), inactives show at the top dose activity change, negative = inhibition, usual class: inhibitors; Q99714; recombinant HSD17B10, NADH fluorescence kinetic; hit rate 7.6% among 75,000;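 note: the protocol describes HADH2 (HSD17B10) and not the HSD17B4 of the title; nearly all actives have a fitted effect of over 70% in size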
#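 His-tagged E. coli-expressed HADH2 at 20 nM in 100 mM Tris-HCl pH 9.0 with 0.01 % Tween-20, preincubated 15 min with compound at room temperature. Reaction with 1 mM NAD+ and 90 uM beta-hydroxybutyryl coenzyme A; NADH fluorescence (360/450 nm) read kinetically over 4 min, last minus first point.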
# PK Bst – pyruvate kinase (B. stearothermophilus) modulation; hit rate 1.2% among 51,000; Potency, µM; purified pyruvate kinase, luminescence ATP production; ribose 5-phosphate activator present at AC10; in the data active = potency below about 11 µM; inconclusive = mostly about 12 µM to 25 µM;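 the screen sought inhibitors and activators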;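 note: scaled between full activation by ribose 5 phosphate and full inhibition by luteolin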
# Active calls of the source: *; i = inactive; ? = inconclusive; . = no result shown; [ ] = remark or other dose. Compounds with a hit are over-represented: about 11% of the library has one in this group of screens. Unless noted, calls come from the whole dose curve; as a rule, active = well fitted curve in the direction sought with a large enough effect; inconclusive = small, poorly fitted or top-dose-only effect, or another doubt; inactive = no such curve, though single readings can be large; an effect the other way counts as inactive or inconclusive. Unless noted, % is set by controls: 0 for no effect and ±100 for the full control effect; potency is the fitted concentration of half-maximal effect.
SMILES,15-hLO inh,HADH2 inhib,ERK AVP block,Luciferase inh,HSD17B inh,PK Bst
C=CCNc1oc(-c2ccc(OC)cc2)nc1C#N,-1%,25µM*,?,-23%,25µM*,.
CC1(C)[C@@H]2CC[C@]1(CC(=O)O)[C@H](Cl)C2,9%[11.4 µM],-6%[11.4 µM],7%[11.5 µM],2%[11.4 µM],1%[11.4 µM],.
Cc1cccc(/C=C\c2ccccc2)n1,-17%[25.6 µM],-8%,14%,7.9µM*,-27%,.
O=C(O)CCC/C=C\C[C@H]1[C@@H](/C=C\[C@@H](O)C2Cc3ccccc3C2)[C@H](F)C[C@H]1O,.,-10%,.,6%,.,.
CCCCOC(=O)Nc1nnc(CCOCC)s1,-12%,17%,-11%,-1%,25µM*,.
CCn1c(=O)cc(SCC(=O)N2CCN(c3ccccc3OC)CC2)c2ccccc21,?,-13%,25µM*,1%,-5%,>57
CC(C)C[C@@H](CC(=O)N[C@H](CC(=O)N[C@@H]1CCNC[C@H]1C(=O)N[C@H](CC(=O)N[C@@H](CCC(=O)O)CC(=O)O)Cc1c[nH]c2ccccc12)C(C)C)NC(=O)[C@@H]1CCCC[C@H]1N,.,-7%,.,.,.,.
COc1ccc2[nH]c(=O)c(CN(C(=O)c3ccncc3)C(C)C)cc2c1,3%,0%,-23%,3%,20µM*,>57
CCCCNc1ncnc2c1cnn2-c1ccccc1,-7%,-1%,11%,13µM*,-14%,.
COc1ccc(Cl)cc1C(=O)Nc1ccc2c(c1)OCO2,-6%,6%,-24%,13µM*,30%,i
COC(=O)C/C=C\[C@@H](C)[C@@H](/C=N\O[C@@H](C)CN1CCCc2nc(C)c(C)cc21)NS(=O)(=O)c1ccc(C)cc1,5%[11.4 µM],7%[11.4 µM],2%[11.5 µM],0%[11.4 µM],?,.
CC(C)c1ccc(OCc2nc(-c3ccccn3)no2)c(Br)c1,0%,13%,-10%,16µM*,-12%,.
COC(=O)c1ccc(COc2ccc3c(C)c(C)c(=O)oc3c2)o1,1%[11.4 µM],?,-18%,-6%,13µM*,.
CN1/C(=C\P(=O)(N(C)C)N(C)C)C(C)(C)c2ccccc21,-1%,-6%,0%,-1%,-5%,>57
Cc1cc(C(=O)OCCO)c(C#N)c(N)n1,1%,32µM*,-4%,1%,32µM*,>57
COC(=O)c1[nH]c2cccc(OC)c2c1NC(=O)CCN1CCC(C(N)=O)CC1,-2%,-21%,-1%,-1%,32µM*,>57
CN1C(=O)CSc2ccc(C(=O)O)cc21,4%,-9%,.,-1%,4%,.
O=C(NCCCn1ccnc1)c1cccnc1,.,.,.,0%[25.5 µM],.,>26
O=C(NCc1ccco1)C1CCN(c2ccc(N3CCOCC3)nn2)CC1,-30%,-12%,-13%,-3%,32µM*,.
Oc1[nH]c2ccccc2c1/C=N/c1nccs1,2%,-12%,-19%,25µM*,-10%,?
COc1ccc2[nH]cc(CCNc3nc(-c4cccc(C#N)c4)nc4ccccc34)c2c1,4%,28%,-22%,-9%[2.29 µM],-3%,.
Cc1c(Cc2ccccc2)c(=O)oc2cc(OCc3nn[nH]n3)ccc12,8%,32µM*,-17%,5%,32µM*,>57
COc1ccc2[nH]c(=O)c(CN(Cc3nnnn3Cc3ccco3)C3CCCCC3)cc2c1,6.3µM*,?,-4%,-5%,20µM*,.
Cc1cccn2cc(CNc3ccccc3)nc12,2%,9%,-34%,-18%,1%,>57
FC(F)(F)c1ccccc1-c1ccc2ncnc(NC3CCNCC3)c2c1,0%,9%,7%,0%[2.29 µM],0%,.
SMILES,15-hLO inh,HADH2 inhib,ERK AVP block,Luciferase inh,HSD17B inh,PK Bst
N#Cc1c(N)n(CCNC(=O)c2cccs2)c2nc3ccccc3nc12,-7%,?,-5%,-1%,32µM*,>57
FC(F)(F)c1cccc(-c2nc3nc(Cl)c(Cl)nc3[nH]2)c1,-4%[11.4 µM],-25%[11.4 µM],-1%[11.5 µM],-5%[11.4 µM],4µM*,.
COCC(C)Nc1ncnc2c1cnn2-c1ccc(Cl)cc1 (configuration not stated),.,.,.,7.9µM*,.,11*
CCCNC(=O)OC[C@@H]1O[C@H](CCO/N=C(\C)CCN2CCCCc3nc(C)c(C)cc32)C=C[C@@H]1Oc1ccc(OC)cc1,13%[11.4 µM],7%[11.4 µM],6%[11.5 µM],2%[11.4 µM],6%[11.4 µM],.
Cc1nn(Cc2ccc(C(=O)Nc3nccs3)cc2)c(C)c1Cl,-18%,-8%,?,-1%,-14%,3.1*
CCOC(=O)c1c(NC(=O)c2cccs2)sc(C(=O)N2CCOCC2)c1C,8%,96%,-20%,-1%,1%,>57
COC(=O)c1ccc2c(=O)n(CC3CCCO3)c(SCC(=O)Nc3ccccc3OC)nc2c1 (configuration not stated),-11%,13%,-16%,-30%,-8%,.
CCc1cc2ccc(C)cc2nc1SCC(=O)N1CCN(C(=O)c2ccco2)CC1,-8%,-7%,0%,-8%,-24%,.
CC(=O)OC1CC2C(C)(C)C(O)CCC2(C)C2CC[C@]3(C)C(=CC(=O)OC3c3ccoc3)C12C (some centres not stated),-5%,.,19%,.,4%,.
O=C1CNCCCN2CCN(CCCNCC(=O)Nc3ccc(cc3)S(=O)(=O)c3ccc(cc3)NC(=O)CNCCCN3CCN(CCCNCC(=O)Nc4ccc(cc4)S(=O)(=O)c4ccc(cc4)N1)CC3)CC2,.,5%[11.4 µM],.,2%[11.4 µM],.,.
COC(=O)NC(c1cccc(F)c1)[C@@]1(C(=O)OC)CCCC1=O (some centres not stated),4%[11.4 µM],1%[11.4 µM],10%[11.5 µM],.,6%[11.4 µM],.
CN1C[C@@H]2C(c3ccccc3)C3(c4ccc(C#N)cc4)CC2(C3)[C@H]1c1ccccc1 (some centres not stated),.,.,6%,.,-2%,.
COc1ccc(S(=O)(=O)NCCN2CCOCC2)c2ccccc12,4%[11.4 µM],-10%[11.4 µM],-10%,-1%,-2%,.
O=S(=O)(c1ccccc1)N1CCC2(CCCN(c3ccncc3)C2)CC1,10%,-1%,-11%,1%[11.4 µM],5%,.
O=C(O)c1cc(S(=O)(=O)Nc2ccc3oc(=O)sc3c2)ccc1O,?,2µM*,29%,2%,16µM*,>11
CC1Cc2ccccc2C(=O)N1 (configuration not stated),7%,-1%,.,.,1%,.
CCn1c(SC(=O)NC2CCCCC2)nnc1-c1cccs1,-13%,?,6%,-1%,25µM*,>57
COC(=O)c1sccc1NC(=O)c1ccc(Cl)s1,-3%,-4%,10%,0%,-29%,>57
COC(=O)C1C(=O)c2c([nH]c(C(=O)OCC3CCCO3)c2C)CC1C (configuration not stated),9%,13%,-28%,7.9µM*,5%,.
CCOC(=O)OCC1OC(C#Cc2ccc(F)cc2F)C=CC1OC(=O)OCC (configuration not stated),-2%[11.4 µM],-11%[11.4 µM],10%[11.5 µM],.,-3%[11.4 µM],.
Cc1ccc(C#CC2C=CC(Oc3ccc4c(c3)OCO4)C(CO)O2)c(C)c1 (configuration not stated),7%[11.4 µM],4%[11.4 µM],3%[11.5 µM],.,-1%[11.4 µM],.
